Reference: PubChem BioAssay (NCATS)
“And” between values parts separate entries of the source, which are not always exact repeats. Equal values may be shown once. Records with an inconclusive call do not appear. The source made the active and inactive calls. Unless noted, the call rests on the fitted dose curve; in most records, active means well fitted curve in the direction sought with a large enough effect; inconclusive means small, poorly fitted or top-dose-only effect, or another doubt; inactive means no such curve, though single readings can be large; an effect the other way counts as inactive or inconclusive.

Key:
[1] = qHTS Assay for Identifying Gametocytocidal Compounds (AID 743244); further: potency means the concentration at half of the fitted maximal effect;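 on max response: on the % scale 0 is the no-effect control and ±100 the full control effect; actives lower the fluorescent signal which means gametocytes are killed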; settings: P. falciparum 3D7 stage III-V gametocytes, alamarBlue, 72 h; max response: stronger effect = lower value
Outline: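 Fluorescence at Ex 525/Em 598 nm, recorded 24 h after alamarBlue addition, reports residual metabolic activity of 3D7 gametocytes (stages III–V) following 72 h compound exposure at 37 °C, 5% CO2.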

[2] = qHTS assay for measurement of the activity of small molecule inhibitors on Zika virus induced Caspase-3 activity in human iPSC derived neural progenitor cells (hNPCs) (AID 1224857); further: % of control where 0% means no effect; nearly all actives have a fitted effect of over 65% in size
Outline: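 Zika virus (2 FFU/cell) infection of human iPSC-derived NPCs, 6 h, following 1 h compound preincubation. Read-out: Caspase-Glo 3/7 luminescence.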

[3] = qHTS assay for measurement of the activity of small molecule inhibitors on Zika virus induced Caspase-3 activity in human astrocytoma cells (AID 1224859);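 further: plate controls were ZIKV-infected untreated cells for no effect and uninfected cells for full effect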
Outline: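 Caspase activation in ZIKV-infected SNB-19 cells (2 FFU/cell, 6 h) measured by Caspase-Glo 3/7 luminescence after 30 min RT; compound pre-incubated 1 h; normalised to uninfected and infected controls.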

[4] = qHTS assay to identify small molecule inhibitors of chordoma cells - UCH-1 (AID 1259355); further: on the % scale 0 is the no-effect control and ±100 the full control effect; nearly all actives have a fitted effect of over 55% in size
Outline: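 A 48hr growth-inhibition format: each drug tested at 15 concentrations together with added auranofin, camptothecin, doxorubicin, rubitecan and topotecan, with cell viability quantified as CellTiter-Glo luminescence.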

[5] = P-glycoprotein substrates identified in KB-8-5-11 adenocarcinoma cell line, qHTS therapeutic library screen (AID 1346987); settings: outcome: dose series up to 44.5 µM; further: on the % scale 0 is the no-effect control and ±100 the full control effect; nearly all actives have a fitted effect of over 65% in size
Outline: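 Compounds are pinned in dose-response onto KB-8-5-11 cells (500 cells/well, colchicine-free medium) and left 72 h at 37 degree C. CellTiter-Glo luminescence then yields AC50 values.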

[6] = NS1 protein of Zika virus - qHTS assay to identify small molecule inhibitors in human HEK 293 cells (AID 1347053);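 further: plate controls were infected untreated cells for no effect and uninfected cells for full effect; nearly all actives have a fitted effect of over 55% in size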
Outline: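 Compound-treated (1 h pre-infection) HEK 293 cells infected with ZIKV MR766, MOI = 0.5; after 24 h at 37 C, NS1 read by TR-FRET; data normalized to uninfected and infected controls.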

[7] = qHTS of pediatric cancer cell lines to identify multiple opportunities for drug repurposing: Primary screen for TC32 cells (AID 1347089); further: on the % scale 0 is the no-effect control and ±100 the full control effect; nearly all actives have a fitted effect of over 60% in size
Outline: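 qHTS, TC32, 48 h drug treatment, CellTiter-Glo luminescence as a proxy for metabolically active cells; primary top concentration 46 µM (MIPE 11-pt, NPC 8-pt); confirmatory 11-pt.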

[8] = qHTS of pediatric cancer cell lines to identify multiple opportunities for drug repurposing: Primary screen for DAOY cells (AID 1347090);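 further: plate controls were DMSO for no effect and bortezomib for full effect; nearly all actives have a fitted effect of over 55% in size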
Outline: (§1)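 Eight- or eleven-point concentration series, 48 h treatment at 37 degrees C in growth media; readout CellTiter-Glo luminescence. Potency and efficacy were taken from the concentration-response curves.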

[9] = qHTS of pediatric cancer cell lines to identify multiple opportunities for drug repurposing: Primary screen for SJ-GBM2 cells (AID 1347091);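 further: plate controls were DMSO neutral control for no effect and bortezomib for full effect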
Outline: as §1

[10] = qHTS assay to identify small molecule inhibitors of chordoma cells - UCH-2 (AID 1259356); further: on the % scale 0 is the no-effect control and ±100 the full control effect
[11] = qHTS assay for cell viability of HEK293 cells (AID 743288); settings: ATP luminescence (CellTiter-Glo), 18 h, stronger effect = lower value; further: on the % scale 0 is the no-effect control and ±100 the full control effect; nearly all actives have a fitted effect of over 50% in size
Outline: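 Viable-cell counts were inferred from luciferase-based ATP content in HEK293 cells seeded at 2,000/well, pre-incubated ≥5 h, then dosed with DMSO-solubilised compounds for 18 h at 37 C.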

[12] = qHTS assay for cell viability of the p53RE-bla HCT-116 cell line (AID 743292); further: on the % scale 0 is the no-effect control and ±100 the full control effect; nearly all actives have a fitted effect of over 55% in size
Outline: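 Viability of compound-treated p53RE-bla HCT-116 cells is taken from ATP-dependent luciferase luminescence. Treatment lasts 16 h at 37 C after a 5 h settling period; detection follows 30 min at room temperature.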

[13] = qHTS profiling of the MIPE4 collection as inhibitors of Plasmodium falciparum (3D7) proliferation (AID 743344; call rule not given here;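 further: scaled between DMSO vehicle wells and 0.29 µM artemisinin as full inhibition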); settings: P. falciparum 3D7 in erythrocytes, SYBR Green DNA fluorescence, 72 h; at 9.64 µM (top of the series) unless noted
Outline: (§2)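 Parasite DNA was quantified by SYBR Green I fluorescence (ex 485, em 535 nm) after overnight lysis in saponin/Triton buffer at room temperature. Cultures at 0.3% parasitemia and 2.5% hematocrit were first exposed to compound for 72 h at 37 C; signals were normalised to artemisinin (0.29 uM) and vehicle wells.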

[14] = qHTS profiling of the MIPE4 collection as inhibitors of Plasmodium falciparum (DD2) proliferation (AID 743345; call rule not given here); settings: P. falciparum Dd2 in erythrocytes, SYBR Green DNA, 72 h; at 9.64 µM (top of the series) unless noted
Outline: as §2

[15] = qHTS profiling of the MIPE4 collection as inhibitors of Plasmodium falciparum (DD2) proliferation (Rep 2) (AID 743346; call rule not given here); settings: P. falciparum Dd2 in erythrocytes, SYBR Green DNA, 72 h; at 9.64 µM (top of the series) unless noted
Outline: as §2

[16] = qHTS profiling of the MIPE4 collection as inhibitors of Plasmodium falciparum (HB3) proliferation (AID 743347; call rule not given here;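 further: plate controls were DMSO vehicle wells for no effect and artemisinin wells for full effect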); settings: P. falciparum HB3 in erythrocytes, SYBR Green DNA, 72 h; at 9.64 µM (top of the series) unless noted
Outline: as §2

[17] = P-glycoprotein substrates identified in KB-3-1 adenocarcinoma cell line, qHTS therapeutic library screen (AID 1346986); settings: outcome: dose series up to 44.5 µM; further: nearly all actives have a fitted effect of over 60% in size
Outline: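 72 h cell-killing screen, 500 cells/well, CellTiter-Glo luminescence. Paired lines KB-3-1/KB-8-5-11; P-gp dependence checked by tariquidar co-treatment and HEK-293 MDR-19 versus empty-vector cells.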

NS(=O)(=O)c1cc(C2(O)NC(=O)c3ccccc32)ccc1Cl (stereo unspecified)
inactive: max response [1] 0.268% | outcome [2] | outcome [3] | outcome [4] | outcome [5] | outcome [6] | outcome [7]

O=C(O)c1ccc[n+]([O-])c1
inactive: max response [1] -6.63% | outcome [2] | outcome [3] | outcome [4] | outcome [5] | outcome [6] | outcome [7] | outcome [8] | outcome [9]

CC1CCc2cc(F)cc3c(=O)c(C(=O)O)cn1c23 (stereo unspecified)
inactive: max response [1] -10.9% | outcome [2] | outcome [3] | outcome [4] | outcome [10] | outcome [6] | outcome [7] | outcome [8] | outcome [9]

C/C=C/C(=O)N(CC)c1ccccc1C
inactive: max response [1] 21.1% | outcome [2] | outcome [3] | outcome [4] | outcome [5] | outcome [6] | outcome [7] | outcome [8] | outcome [9]

Cc1cc(C)nc(NS(=O)(=O)c2ccc(N)cc2)n1
inactive: max response [1] -2.99% | max response [11] 2.28% and -2.43% | outcome [12] | outcome [2] | outcome [3] | outcome [4] | outcome [5] | outcome [7] | outcome [8] | outcome [9]

Cc1ccc(S(=O)(=O)NC(=O)NC2CCCCCCC2)cc1
inactive: max response [1] 5.01% | outcome [2] | outcome [3] | outcome [4] | outcome [5] | outcome [6] | outcome [7] | outcome [8]

CCN1CC(CCN2CCOCC2)C(c2ccccc2)(c2ccccc2)C1=O (stereo unspecified)
inactive: max response [1] 3.23% | outcome [2] | outcome [3] | outcome [4] | outcome [10] | outcome [7] | outcome [8] | outcome [9]

Cc1[nH]c(C)c(Cl)c(=O)c1Cl
inactive: max response [1] -2.25% | outcome [2] | outcome [3] | outcome [4] | outcome [5] | outcome [6] | outcome [7] | outcome [8]

CCCC(O)C(CC)CO (stereo unspecified)
inactive: max response [1] 0.642% | max response [11] -0.929% | outcome [12] | outcome [2] | outcome [3] | outcome [4] | outcome [5] | outcome [6] | outcome [7] | outcome [9]

Nc1ccncc1N
inactive: max response [1] 8.86% | outcome [2] | outcome [3] | outcome [4] | outcome [10] | outcome [5] | outcome [7] | outcome [8]

O=C(O)Cn1c(C(=O)Nc2nc(-c3ccccc3Cl)cs2)cc2ccccc21
inactive: max response [1] 1.71% | outcome [2] | outcome [3] | outcome [4] | outcome [5] | outcome [6] | outcome [7] | outcome [8] | outcome [9]

COC(=O)c1ccccc1C(=O)c1ccc(OCCN2CCCCC2)cc1
inactive: max response [1] -9.15% | outcome [2] | outcome [3] | outcome [4] | outcome [10] | outcome [6] | outcome [7] | outcome [8] | outcome [9]

O=C1c2ccccc2C(=O)C1c1ccc(Br)cc1
inactive: max response [1] -7.34% | outcome [2] | outcome [3] | outcome [4] | outcome [5] | outcome [6] | outcome [7] | outcome [9]

OCc1ccc(Cl)cc1Cl
inactive: max response [1] -2.07% | outcome [2] | outcome [3] | outcome [4] | outcome [5] | outcome [6] | outcome [7] | outcome [8] | outcome [9]

NC(=O)CC[C@@H](N)C(=O)O
inactive: max response [1] -2.82% | outcome [2] | outcome [3] | outcome [4] | outcome [5] | outcome [7] | outcome [8] | outcome [9]

COc1ccccc1OCC(O)CO (stereo unspecified)
inactive: max response [1] 10.4% | outcome [2] | outcome [3] | outcome [4] | outcome [5] | outcome [6] | outcome [7] | outcome [8] | outcome [9]

NS(=O)(=O)c1ccc(C(=O)O)cc1
inactive: max response [1] 4.63% | outcome [2] | outcome [3] | outcome [4] | outcome [5] | outcome [7] | outcome [9]

OCCN1C[C@H](O)[C@@H](O)[C@H](O)[C@H]1CO
inactive: max response [1] 4.21% | outcome [2] | outcome [3] | outcome [4] | outcome [5] | outcome [6] | outcome [7] | outcome [8] | outcome [9]

O=C(/C=C/c1ccccc1)OCc1ccccc1
inactive: max response [1] 18.6% | outcome [2] | outcome [3] | outcome [4] | outcome [5] | outcome [6] | outcome [7] | outcome [8]

Nc1ccc(S(=O)(=O)c2ccc(N)cc2)cc1
100%: growth, % of control [16]
103%: parasite growth remaining, % of DMSO control (lower = more inhibition) [14]
91.3%: parasite growth, % of DMSO control [13]
inactive: max response [1] -3.88% | max response [11] -5.62% and -11.7% | outcome [12] | outcome [2] | outcome [3] | outcome [4] | outcome [5] | outcome [6] | outcome [7] | outcome [8] | outcome [9]
101%: parasite growth, % of control (lower = inhibition) [15]

C[C@@H]1CCC[C@H](C)N1
inactive: max response [1] 20.8% | outcome [2] | outcome [3] | outcome [4] | outcome [5] | outcome [7] | outcome [8]

CC(C)CCCC(C)CCCC(C)CCCCC(C)CCCC(C)CCCC(C)C (stereo unspecified)
inactive: max response [1] 5.26% | outcome [2] | outcome [3] | outcome [4] | outcome [5] | outcome [6] | outcome [7] | outcome [8]

CCN[C@H]1CN(CCCOC)S(=O)(=O)c2sc(S(N)(=O)=O)cc21
inactive: max response [1] 21.3% | outcome [2] | outcome [3] | outcome [4] | outcome [5] | outcome [6] | outcome [7] | outcome [8] | outcome [9]

O=C(O)C(S)C(S)C(=O)O (stereo unspecified)
inactive: outcome [2] | outcome [3] | outcome [4] | outcome [10] | outcome [6] | outcome [7] | outcome [8] | outcome [9]

Cc1onc(-c2ccccc2)c1-c1ccc(S(N)(=O)=O)cc1
inactive: max response [1] 7.78% | outcome [2] | outcome [3] | outcome [4] | outcome [10] | outcome [6] | outcome [7] | outcome [9]

Nc1c2c(nc3c1CCC3)CCCC2
inactive: outcome [2] | outcome [3] | outcome [4] | outcome [5] | outcome [6] | outcome [7] | outcome [8] | outcome [9]
active: Potency [1] 11.2 µM

CN(C/C=C/C#CC(C)(C)C)Cc1cccc2ccccc12
inactive: max response [1] -1.43% | outcome [2] | outcome [3] | outcome [4] | outcome [10] | outcome [5] | outcome [7] | outcome [9]

C/C(=C(\CCO)SS/C(CCO)=C(\C)N(C=O)Cc1cnc(C)nc1N)N(C=O)Cc1cnc(C)nc1N
inactive: max response [1] -3.83% | outcome [2] | outcome [3] | outcome [4] | outcome [5] | outcome [6] | outcome [7] | outcome [9]

O=C(O)CCCc1ccccc1
inactive: max response [1] 13.9% | outcome [2] | outcome [3] | outcome [10] | outcome [17] | outcome [5] | outcome [6] | outcome [7] | outcome [8] | outcome [9]

O=C(O)c1cc(=O)c2ccccc2o1
inactive: max response [1] 42.7% | outcome [2] | outcome [3] | outcome [4] | outcome [5] | outcome [7] | outcome [9]

O=c1[nH]c(=O)c2ccccc2o1
inactive: max response [1] -4.26% | outcome [2] | outcome [3] | outcome [10] | outcome [5] | outcome [7] | outcome [9]

CCCCOC(=O)c1ccc(N)cc1
inactive: max response [1] -1.98% | max response [11] 3.29% | outcome [12] | outcome [2] | outcome [3] | outcome [4] | outcome [7] | outcome [8]

O=C(CCBr)N1CCN(C(=O)CCBr)CC1
inactive: max response [1] -1.41% | outcome [2] | outcome [3] | outcome [10] | outcome [5] | outcome [6] | outcome [7] | outcome [8] | outcome [9]

C[C@H]1COc2c(C3(N)CC3)c(F)cc3c(=O)c(C(=O)O)cn1c23
inactive: max response [1] -1.28% | outcome [2] | outcome [3] | outcome [5] | outcome [6] | outcome [7] | outcome [8] | outcome [9]
